Experiment [1] addresses T1, Protein kinase C zeta type (Homo sapiens) (UniProt Q05513).
T1 sequence (whole entry): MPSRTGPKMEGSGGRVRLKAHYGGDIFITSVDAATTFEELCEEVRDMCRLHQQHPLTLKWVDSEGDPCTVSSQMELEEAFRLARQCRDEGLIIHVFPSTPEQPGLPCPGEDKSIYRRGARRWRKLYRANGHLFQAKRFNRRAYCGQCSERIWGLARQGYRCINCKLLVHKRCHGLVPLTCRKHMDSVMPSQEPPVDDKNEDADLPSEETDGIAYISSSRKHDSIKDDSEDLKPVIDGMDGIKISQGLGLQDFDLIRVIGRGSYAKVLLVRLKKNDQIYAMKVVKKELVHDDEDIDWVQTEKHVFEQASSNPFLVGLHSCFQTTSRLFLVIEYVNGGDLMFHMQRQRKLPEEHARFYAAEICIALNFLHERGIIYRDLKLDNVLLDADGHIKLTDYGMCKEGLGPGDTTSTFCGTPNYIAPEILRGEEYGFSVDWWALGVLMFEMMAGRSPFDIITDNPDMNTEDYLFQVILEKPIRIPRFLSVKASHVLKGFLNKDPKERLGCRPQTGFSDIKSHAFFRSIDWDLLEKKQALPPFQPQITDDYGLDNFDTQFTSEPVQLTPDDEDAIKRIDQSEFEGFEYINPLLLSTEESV
The note with it: at 1 µM.

The target of experiment [2] is T2, Mitogen-activated protein kinase kinase kinase 5 (Homo sapiens) (UniProt Q99683).
T2 sequence (whole entry): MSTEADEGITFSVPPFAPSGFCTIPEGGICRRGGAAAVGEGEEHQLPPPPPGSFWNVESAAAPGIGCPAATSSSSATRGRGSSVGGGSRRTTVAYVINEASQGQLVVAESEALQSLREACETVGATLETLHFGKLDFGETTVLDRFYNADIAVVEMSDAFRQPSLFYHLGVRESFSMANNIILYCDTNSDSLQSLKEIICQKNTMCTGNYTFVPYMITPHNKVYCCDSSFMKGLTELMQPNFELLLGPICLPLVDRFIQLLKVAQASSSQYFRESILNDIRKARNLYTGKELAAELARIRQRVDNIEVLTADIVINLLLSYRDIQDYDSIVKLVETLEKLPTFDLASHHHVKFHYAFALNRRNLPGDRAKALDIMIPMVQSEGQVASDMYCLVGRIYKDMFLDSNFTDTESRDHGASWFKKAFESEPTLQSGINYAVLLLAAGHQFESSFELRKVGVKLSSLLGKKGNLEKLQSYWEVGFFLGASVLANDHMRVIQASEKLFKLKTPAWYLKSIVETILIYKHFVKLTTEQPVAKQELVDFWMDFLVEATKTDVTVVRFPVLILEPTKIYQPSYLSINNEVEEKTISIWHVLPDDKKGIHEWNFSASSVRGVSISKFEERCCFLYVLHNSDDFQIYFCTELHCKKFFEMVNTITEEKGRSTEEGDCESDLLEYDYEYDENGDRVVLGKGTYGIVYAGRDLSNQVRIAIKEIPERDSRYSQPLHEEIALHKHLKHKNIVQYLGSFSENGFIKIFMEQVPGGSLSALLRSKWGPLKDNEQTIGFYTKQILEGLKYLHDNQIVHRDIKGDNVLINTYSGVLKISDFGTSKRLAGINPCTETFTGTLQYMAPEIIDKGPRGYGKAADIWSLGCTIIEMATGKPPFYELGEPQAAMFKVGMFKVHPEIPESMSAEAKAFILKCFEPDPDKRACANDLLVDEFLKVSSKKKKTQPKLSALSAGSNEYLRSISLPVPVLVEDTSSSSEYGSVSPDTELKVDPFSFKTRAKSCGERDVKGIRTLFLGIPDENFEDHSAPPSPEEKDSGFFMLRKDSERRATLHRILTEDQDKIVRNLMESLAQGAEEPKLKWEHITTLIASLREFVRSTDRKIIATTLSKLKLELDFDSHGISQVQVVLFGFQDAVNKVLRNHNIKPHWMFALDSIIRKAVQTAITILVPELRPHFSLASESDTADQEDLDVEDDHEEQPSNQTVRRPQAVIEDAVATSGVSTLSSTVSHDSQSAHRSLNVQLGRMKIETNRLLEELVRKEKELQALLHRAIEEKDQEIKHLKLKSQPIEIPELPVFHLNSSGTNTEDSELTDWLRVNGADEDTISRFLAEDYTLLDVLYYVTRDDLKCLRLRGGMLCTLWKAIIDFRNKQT
To be noted: at 10 µM.

In experiment [3] the target is Tyrosine-protein kinase ABL1 (Homo sapiens) (UniProt P00519). The note with it: at 1 µM.
Sequence of Tyrosine-protein kinase ABL1 (Homo sapiens) (P00519 whole entry): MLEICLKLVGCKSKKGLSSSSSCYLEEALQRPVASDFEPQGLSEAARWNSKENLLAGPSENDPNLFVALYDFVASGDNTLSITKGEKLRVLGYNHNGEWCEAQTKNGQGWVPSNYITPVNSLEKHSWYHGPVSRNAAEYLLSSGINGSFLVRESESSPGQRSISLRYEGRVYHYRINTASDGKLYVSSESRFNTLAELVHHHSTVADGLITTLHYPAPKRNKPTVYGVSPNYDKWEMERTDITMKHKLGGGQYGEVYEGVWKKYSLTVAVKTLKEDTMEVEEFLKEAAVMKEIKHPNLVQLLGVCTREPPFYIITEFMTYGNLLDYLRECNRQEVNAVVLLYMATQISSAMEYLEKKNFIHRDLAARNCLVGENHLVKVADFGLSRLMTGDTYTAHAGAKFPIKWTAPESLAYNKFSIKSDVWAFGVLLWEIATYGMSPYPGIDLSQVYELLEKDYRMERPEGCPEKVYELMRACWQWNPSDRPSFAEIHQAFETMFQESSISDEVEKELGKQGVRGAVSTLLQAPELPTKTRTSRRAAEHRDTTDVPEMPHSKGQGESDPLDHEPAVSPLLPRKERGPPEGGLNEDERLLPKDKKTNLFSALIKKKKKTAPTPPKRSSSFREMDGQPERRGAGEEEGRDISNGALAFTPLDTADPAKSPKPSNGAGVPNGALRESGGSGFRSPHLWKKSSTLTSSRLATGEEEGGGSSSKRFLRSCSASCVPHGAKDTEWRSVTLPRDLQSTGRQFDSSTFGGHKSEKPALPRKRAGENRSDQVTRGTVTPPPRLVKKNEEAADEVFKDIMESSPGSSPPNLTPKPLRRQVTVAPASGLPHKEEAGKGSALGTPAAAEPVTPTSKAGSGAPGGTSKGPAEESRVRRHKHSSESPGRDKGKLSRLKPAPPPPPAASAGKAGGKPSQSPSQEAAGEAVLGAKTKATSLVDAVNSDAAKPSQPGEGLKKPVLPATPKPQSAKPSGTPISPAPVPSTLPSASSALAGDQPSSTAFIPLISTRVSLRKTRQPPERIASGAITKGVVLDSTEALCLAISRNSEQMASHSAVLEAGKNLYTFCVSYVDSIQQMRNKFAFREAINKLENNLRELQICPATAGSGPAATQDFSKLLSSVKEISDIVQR
For experiment [4] the target is unchanged. The note with it: at 10 µM.
Experiment [5] addresses Tyrosine-protein kinase ABL2 (Homo sapiens) (UniProt P42684). To be noted: at 1 µM.
Experiment [6] has the same target. To be noted: at 10 µM.
Experiment [7] addresses T3, Aurora kinase A (Homo sapiens) (UniProt O14965).
T3 sequence (whole entry): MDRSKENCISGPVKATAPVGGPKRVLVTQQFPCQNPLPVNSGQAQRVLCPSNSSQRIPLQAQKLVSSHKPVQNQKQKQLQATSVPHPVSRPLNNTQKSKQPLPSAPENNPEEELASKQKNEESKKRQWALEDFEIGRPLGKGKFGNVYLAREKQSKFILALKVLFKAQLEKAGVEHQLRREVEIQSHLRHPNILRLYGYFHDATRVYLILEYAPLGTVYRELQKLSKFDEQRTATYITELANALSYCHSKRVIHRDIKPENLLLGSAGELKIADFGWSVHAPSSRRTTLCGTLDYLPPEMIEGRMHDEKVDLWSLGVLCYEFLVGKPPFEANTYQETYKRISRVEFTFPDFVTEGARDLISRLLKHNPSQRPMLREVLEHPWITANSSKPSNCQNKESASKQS
The note with it: at 1 µM.

In experiment [8] the target is T3, Aurora kinase A (Homo sapiens). To be noted: at 10 µM.
The target of experiment [9] is Aurora kinase B (Homo sapiens) (UniProt Q96GD4). To be noted: at 1 µM.
Sequence of Aurora kinase B (Homo sapiens) (Q96GD4 whole entry): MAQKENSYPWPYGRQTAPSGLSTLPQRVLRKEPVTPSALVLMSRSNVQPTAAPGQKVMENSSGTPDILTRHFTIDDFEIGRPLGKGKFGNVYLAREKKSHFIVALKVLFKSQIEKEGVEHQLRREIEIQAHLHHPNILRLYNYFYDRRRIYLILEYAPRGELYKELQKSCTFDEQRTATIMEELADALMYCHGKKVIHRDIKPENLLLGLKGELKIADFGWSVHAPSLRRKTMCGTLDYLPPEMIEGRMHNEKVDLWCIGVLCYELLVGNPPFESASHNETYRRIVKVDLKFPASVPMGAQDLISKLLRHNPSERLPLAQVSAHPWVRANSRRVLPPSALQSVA
Experiment [10] has the same target. To be noted: at 10 µM.
The target of experiment [11] is T4, Aurora kinase C (Homo sapiens) (UniProt Q9UQB9).
T4 sequence (whole entry): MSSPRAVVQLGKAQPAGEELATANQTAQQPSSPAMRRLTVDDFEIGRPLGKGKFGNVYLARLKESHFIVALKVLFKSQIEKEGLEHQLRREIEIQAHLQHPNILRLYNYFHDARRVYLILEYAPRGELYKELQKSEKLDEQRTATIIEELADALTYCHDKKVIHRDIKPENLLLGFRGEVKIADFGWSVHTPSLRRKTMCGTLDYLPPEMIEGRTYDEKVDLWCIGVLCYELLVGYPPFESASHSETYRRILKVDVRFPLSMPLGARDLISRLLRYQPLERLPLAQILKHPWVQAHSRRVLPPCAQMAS
The note with it: at 1 µM.

The target in experiment [12] is T4, Aurora kinase C (Homo sapiens). The note with it: at 10 µM.
Experiment [13] has as its target Tyrosine-protein kinase receptor UFO (Homo sapiens) (UniProt P30530). To be noted: at 1 µM.
Experiment [14] shares this target. The note with it: at 10 µM.
Experiment [15] addresses Protein-tyrosine kinase 6 (Homo sapiens) (UniProt Q13882). To be noted: at 1 µM.
The target is the same in experiment [16]. To be noted: at 10 µM.
Experiment [17] concerns the target Tyrosine-protein kinase BTK (Homo sapiens) (UniProt Q06187). The note with it: at 1 µM.
For experiment [18] the target is unchanged. To be noted: at 10 µM.
Experiment [19] has as its target Tyrosine-protein kinase Blk (Homo sapiens) (UniProt P51451). The note with it: at 1 µM.
For experiment [20] the target is unchanged. The note with it: at 10 µM.

Sequence of Tyrosine-protein kinase ABL2 (Homo sapiens) (P42684 whole entry): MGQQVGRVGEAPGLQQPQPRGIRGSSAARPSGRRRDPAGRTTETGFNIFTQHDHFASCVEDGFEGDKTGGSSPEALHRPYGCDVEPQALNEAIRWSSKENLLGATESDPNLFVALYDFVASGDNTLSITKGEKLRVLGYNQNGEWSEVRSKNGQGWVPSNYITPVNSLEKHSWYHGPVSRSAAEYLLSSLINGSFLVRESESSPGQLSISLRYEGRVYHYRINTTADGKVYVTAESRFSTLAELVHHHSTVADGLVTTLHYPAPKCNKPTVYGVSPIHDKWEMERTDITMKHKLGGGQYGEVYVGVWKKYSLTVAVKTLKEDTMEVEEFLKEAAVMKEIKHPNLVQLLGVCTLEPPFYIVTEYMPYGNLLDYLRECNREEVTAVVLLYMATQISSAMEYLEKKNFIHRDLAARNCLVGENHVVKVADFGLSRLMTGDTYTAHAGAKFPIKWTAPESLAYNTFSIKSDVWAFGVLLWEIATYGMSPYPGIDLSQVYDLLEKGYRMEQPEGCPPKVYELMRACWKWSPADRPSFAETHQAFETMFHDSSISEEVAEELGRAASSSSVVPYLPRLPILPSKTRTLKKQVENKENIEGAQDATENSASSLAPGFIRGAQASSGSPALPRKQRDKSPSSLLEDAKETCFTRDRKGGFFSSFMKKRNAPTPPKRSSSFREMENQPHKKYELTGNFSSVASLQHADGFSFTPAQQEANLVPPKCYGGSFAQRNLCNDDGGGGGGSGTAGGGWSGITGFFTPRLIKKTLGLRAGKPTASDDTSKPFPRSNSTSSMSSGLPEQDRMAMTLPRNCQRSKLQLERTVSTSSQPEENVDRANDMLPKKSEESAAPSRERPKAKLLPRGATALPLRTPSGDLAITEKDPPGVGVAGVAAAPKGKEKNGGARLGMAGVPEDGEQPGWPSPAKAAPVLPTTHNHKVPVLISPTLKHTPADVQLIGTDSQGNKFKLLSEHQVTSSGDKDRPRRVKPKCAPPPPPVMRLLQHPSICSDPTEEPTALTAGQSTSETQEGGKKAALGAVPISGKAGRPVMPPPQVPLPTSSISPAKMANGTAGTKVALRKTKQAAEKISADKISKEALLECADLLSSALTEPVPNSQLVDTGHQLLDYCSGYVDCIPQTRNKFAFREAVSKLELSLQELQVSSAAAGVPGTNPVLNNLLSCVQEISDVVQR
Sequence of Tyrosine-protein kinase BTK (Homo sapiens) (Q06187 whole entry): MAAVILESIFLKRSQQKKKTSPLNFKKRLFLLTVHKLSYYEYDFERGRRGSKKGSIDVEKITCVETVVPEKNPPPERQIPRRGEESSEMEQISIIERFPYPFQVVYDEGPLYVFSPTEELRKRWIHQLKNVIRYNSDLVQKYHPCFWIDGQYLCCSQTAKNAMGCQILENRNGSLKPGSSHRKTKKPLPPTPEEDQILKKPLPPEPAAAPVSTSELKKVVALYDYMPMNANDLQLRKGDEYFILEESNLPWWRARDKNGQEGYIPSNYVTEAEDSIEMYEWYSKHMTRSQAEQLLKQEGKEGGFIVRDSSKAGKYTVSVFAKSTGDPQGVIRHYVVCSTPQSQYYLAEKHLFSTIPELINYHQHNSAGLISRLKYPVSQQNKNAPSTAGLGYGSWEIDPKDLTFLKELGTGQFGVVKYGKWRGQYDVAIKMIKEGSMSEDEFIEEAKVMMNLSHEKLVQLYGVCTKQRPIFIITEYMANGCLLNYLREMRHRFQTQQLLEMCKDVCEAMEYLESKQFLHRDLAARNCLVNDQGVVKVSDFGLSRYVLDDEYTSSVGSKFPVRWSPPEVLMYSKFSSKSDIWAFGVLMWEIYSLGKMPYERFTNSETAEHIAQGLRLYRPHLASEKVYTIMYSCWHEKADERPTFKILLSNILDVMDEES
Sequence of Protein-tyrosine kinase 6 (Homo sapiens) (Q13882 whole entry, looked up): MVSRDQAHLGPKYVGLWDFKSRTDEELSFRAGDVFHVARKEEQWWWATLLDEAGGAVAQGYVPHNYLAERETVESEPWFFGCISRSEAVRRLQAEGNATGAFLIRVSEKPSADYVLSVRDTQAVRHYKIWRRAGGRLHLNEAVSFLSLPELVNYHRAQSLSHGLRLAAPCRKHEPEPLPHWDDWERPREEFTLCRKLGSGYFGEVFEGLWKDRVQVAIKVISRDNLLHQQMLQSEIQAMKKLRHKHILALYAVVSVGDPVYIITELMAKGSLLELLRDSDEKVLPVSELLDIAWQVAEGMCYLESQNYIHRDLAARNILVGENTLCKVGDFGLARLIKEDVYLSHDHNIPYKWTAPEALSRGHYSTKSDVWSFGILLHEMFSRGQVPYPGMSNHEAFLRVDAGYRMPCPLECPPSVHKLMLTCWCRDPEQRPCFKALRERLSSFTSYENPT
Sequence of Tyrosine-protein kinase receptor UFO (Homo sapiens) (P30530 whole entry): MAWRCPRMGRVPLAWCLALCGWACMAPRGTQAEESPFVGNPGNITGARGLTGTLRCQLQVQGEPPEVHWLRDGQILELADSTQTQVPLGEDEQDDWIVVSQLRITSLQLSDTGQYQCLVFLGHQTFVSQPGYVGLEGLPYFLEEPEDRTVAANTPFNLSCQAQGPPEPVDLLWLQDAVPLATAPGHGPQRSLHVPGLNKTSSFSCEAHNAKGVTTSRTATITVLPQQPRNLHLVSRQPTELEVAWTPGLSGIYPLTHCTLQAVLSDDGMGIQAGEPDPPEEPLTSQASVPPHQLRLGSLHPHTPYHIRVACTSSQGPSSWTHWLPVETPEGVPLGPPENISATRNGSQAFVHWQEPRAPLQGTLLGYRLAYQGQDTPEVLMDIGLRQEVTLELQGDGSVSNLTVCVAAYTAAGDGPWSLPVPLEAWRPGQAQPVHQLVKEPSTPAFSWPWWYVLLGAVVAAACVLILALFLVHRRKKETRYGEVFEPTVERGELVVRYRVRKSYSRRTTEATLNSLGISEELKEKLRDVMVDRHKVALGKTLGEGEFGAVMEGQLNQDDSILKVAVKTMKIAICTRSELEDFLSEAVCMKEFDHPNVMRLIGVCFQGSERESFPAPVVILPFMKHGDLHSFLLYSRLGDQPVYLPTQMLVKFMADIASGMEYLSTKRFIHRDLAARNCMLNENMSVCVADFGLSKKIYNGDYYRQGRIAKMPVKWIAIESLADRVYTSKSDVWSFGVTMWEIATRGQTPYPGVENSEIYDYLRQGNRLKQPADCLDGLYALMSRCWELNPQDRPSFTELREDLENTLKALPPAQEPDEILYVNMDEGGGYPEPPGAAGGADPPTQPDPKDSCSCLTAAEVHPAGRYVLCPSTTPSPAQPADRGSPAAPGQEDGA

As to `O=c1c2ccccc2[nH]c(=S)n1CCN1CCC(=C(c2ccc(F)cc2)c2ccc(F)cc2)CC1`, the residual activity in experiment [1] was 101% (inactive); in experiment [2], 116%; in [3] it was 86%; in experiment [4], 124%; in experiment [5] it was 93%; in [6], 74%. The residual activity in experiment [7] came out at 119%; in experiment [8], 108%; in [9] it was 95%; in experiment [10], 115%; in experiment [11], 110%; in experiment [12] it was 84%. In addition, the residual activity in experiment [13] came to 103%; in [14], 89%; in [15] it was 112%; in experiment [16], 95%; in experiment [17], 90%; in experiment [18], 123%. Besides, the residual activity in experiment [19] was 101%; in experiment [20], 66%.

For `O=C1Nc2ccccc2/C1=C1/Nc2ccccc2/C1=N\OCCC(O)CO` (stereo not given), the residual activity was 95% (inactive) in experiment [1]; 29% in experiment [2]; 61% in experiment [3]; 43% in experiment [4]; 45% in experiment [5]; 18% in [6]. For the same compound, the residual activity in experiment [7] was 7%; in experiment [8] it was 3%; in [9], -1%; in experiment [10] it was -1%; in experiment [11], 43%; in [12], 30%. In addition, the residual activity is 12% in experiment [13]; 5% in experiment [14]; 56% in experiment [15]; 53% in experiment [16]; 12% in experiment [17]; -2% in [18]. In addition, the residual activity was 4% in experiment [19] and 0% in experiment [20].

Turning to `O=C1c2ccccc2-[n+]2ccc3c([nH]c4ccccc43)c21`, the residual activity in experiment [1] was 98% (inactive); in [2] it was 92%; in experiment [3] it was 102%; in experiment [4], 102%; in [5] it was 111%; in experiment [6] it was 87%. For the same compound, the residual activity amounted to 101% in experiment [7]; 89% in experiment [8]; 93% in experiment [9]; 52% in experiment [10]; 83% in [11]; 72% in experiment [12]. Besides, the residual activity in experiment [13] amounted to 73%; in [14], 62%; in experiment [15], 97%; in [16], 80%; in experiment [17], 94%; in experiment [18], 87%. The residual activity in experiment [19] stood at 95%; in [20], 76%.

On to `CC[n+]1c(/C=C/N(C)c2ccccc2)n(-c2ccccc2)c2ccc(-c3nc4ccccc4s3)cc21`, for which the residual activity in experiment [1] is 107% (inactive); in [2], 102%; in [3] it was 115%; in experiment [4], 146%; in [5] it was 112%; in experiment [6], 85%. Further, the residual activity is 117% in [7]; 139% in [8]; 139% in experiment [9]; 91% in [10]; 107% in [11]; 93% in experiment [12]. In addition, the residual activity in experiment [13] came to 134%; in [14] it was 58%; in [15], 109%; in [16], 94%; in experiment [17] it was 87%; in [18] it was 58%. In addition, the results for the residual activity in experiment [19] and in experiment [20] were 100% and 55%, respectively.

As for `Nc1n[nH]c2nnc(-c3c(-c4ccccc4)nn4ccccc34)cc12`, the residual activity in experiment [1] is 116% (inactive); in [2], 100%; in experiment [3], 64%; in experiment [4], 19%; in [5] it was 66%; in experiment [6], 18%. Also, the residual activity is 105% in [7]; 92% in experiment [8]; 91% in experiment [9]; 41% in experiment [10]; 83% in [11]; 66% in experiment [12]. Moreover, the residual activity in experiment [13] is 98%; in experiment [14], 84%; in experiment [15], 95%; in experiment [16], 78%; in experiment [17] it was 86%; in experiment [18], 47%. Moreover, the residual activity in experiment [19] was 100%; in experiment [20], 63%.

As to `N#C/C(=C(\N)Sc1ccc(N)cc1)c1ccccc1C(F)(F)F`, the residual activity in [1] was 105% (inactive); in experiment [2], 103%; in experiment [3], 94%; in experiment [4], 87%; in experiment [5], 88%; in [6], 82%. Further, the residual activity came out at 75% in experiment [7]; 70% in [8]; 26% in [9]; 15% in [10]; 84% in experiment [11]; 83% in experiment [12]. The residual activity in [13] was 96%; in experiment [14], 73%; in [15] it was 105%; in [16] it was 114%; in experiment [17], 91%; in [18], 93%. Further, the residual activity in experiment [19] amounted to 90%; in experiment [20], 79%.

(Values after ChEMBL document CHEMBL2218924, “A broad activity screen in support of a chemogenomic map for kinase signalling research and drug discovery” (Biochem J, 2013).)
